Assay outcomes (PubChem BioAssay)
Only some compounds are listed: those with a hit (about 6.9% of all), similar ones and a draw of the others.
MCF10A rerep – induces DNA re-replication in MCF 10a normal breast cells; MCF 10A DNA re-replication, Hoechst nuclear intensity, 48 h; Potency, µM (titrated, usually from 46.1 µM), without a hit: at the highest dose activity, positive = re-replication, most hits filed as activators; 2.9% of 350,000 active; AID 624296; further: potency means the concentration at half of the fitted maximal effect; % of control where 0% means no effect; nearly all actives have a fitted effect of over 50% in size
IL-1B inflam inh – inflammasome signaling inhibition, IL-1 beta readout; activity change, % at 57.5 µM; THP-1 LPS/ATP IL-1B secretion, AlphaLISA, 16 h; active compounds read low; 4.7% of 360,000 active; AID 743279; in the data active means activity change below about -50%; inconclusive means mostly about -30% to -49%; further: on the % scale 0 is the no-effect control and ±100 the full control effect
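THP-1 cells pretreated 1 hr with compounds (up to 57.5 uM final), then stimulated with LPS (250 ng/mL final) plus ATP (1.25 mM final); secreted IL-1B measured by AlphaLISA after 16 hr, decreased signal indicating inhibition.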
Vif-A3F inh – inhibitors of Vif-A3F interaction; HeLa A3F-eYFP + Vif (tagged APOBEC3F with the HIV-1 protein that degrades it), YFP fluorescence increase; Potency, µM (series often up to 46.1 µM), inactives show top-dose activity, negative = active; 0.2% of 390,000 active; further: potency means the concentration at half of the fitted maximal effect; % of control where 0% means no effect; nearly all actives have a fitted effect of over 65% in size
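HeLa cells stably expressing Vif plus C-terminally eYFP-tagged A3F were seeded, incubated overnight at 37 deg C, dosed with compound, incubated overnight again at 37 deg C. Yellow fluorescence (Ex 488/Em 500-530) reported blocked Vif-mediated A3F-eYFP degradation.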
SW480 rerep – inducers of DNA re-replication in SW480 colon cancer cells | SW480 DNA re-replication, Hoechst DNA content imaging, 48 h | Potency, µM (series often up to 46.1 µM), without a hit: at the highest dose re-replication activation, hits mostly activators | AID 624297 | 1.8% of 340,000 active; further: potency means the concentration at half of the fitted maximal effect; % of control where 0% means no effect; nearly all actives have a fitted effect of over 55% in size
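DNA re-replication was detected as more nuclei of elevated Hoechst intensity after 48 hr exposure to compound (23 nL pinned per well of 250 cells).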
Vif-A3G inh – Vif-A3G binding inhibition; Q9HC16; HeLa A3G-eYFP + Vif (tagged APOBEC3G with the HIV-1 protein that degrades it), YFP fluorescence, overnight; Potency, µM (doses to about 46.1 µM), without a hit: top-dose activity, negative = active, hits mostly inhibitors; 0.076% of 410,000 active; AID 602310; further: potency means the concentration at half of the fitted maximal effect; on the % scale 0 is the no-effect control and ±100 the full control effect; nearly all actives have a fitted effect of over 60% in size
Target sequence (Q9HC16 whole entry, looked up): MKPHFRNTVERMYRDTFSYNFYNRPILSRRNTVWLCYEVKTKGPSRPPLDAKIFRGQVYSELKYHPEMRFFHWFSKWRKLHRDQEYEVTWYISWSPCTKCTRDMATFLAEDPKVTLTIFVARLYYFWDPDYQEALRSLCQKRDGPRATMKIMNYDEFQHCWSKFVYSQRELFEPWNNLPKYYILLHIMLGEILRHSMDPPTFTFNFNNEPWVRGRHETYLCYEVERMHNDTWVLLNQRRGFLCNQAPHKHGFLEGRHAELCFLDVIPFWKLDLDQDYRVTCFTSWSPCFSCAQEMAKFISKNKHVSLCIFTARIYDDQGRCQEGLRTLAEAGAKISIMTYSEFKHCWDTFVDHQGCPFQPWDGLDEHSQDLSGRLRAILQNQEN
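Read-out is eYFP fluorescence (Ex 488/Em 500-530) from Vif-expressing HeLa A3G-eYFP cells; more signal means A3G escaped Vif-mediated degradation. Cells plated overnight, compound pinned in, incubated overnight at 37 deg C.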
Giardia killer – Giardia lamblia killing. Giardia lamblia trophozoite viability. activity change, % at 7.66 µM, hits read low. 0.15% of 340,000 active; in the data active means activity change below about -80%; inconclusive means between about -30% and that limit;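 further: parasites exposed to compound for two days anaerobically before the ATP read; on the % scale 0 is the no-effect control and ±100 the full control effect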
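Trophozoite viability was measured as ATP-dependent luminescence, read 15-30 min after reagent addition. Before that, parasites at 100 cells/well were exposed to compounds for 48 h, anaerobically, at 37 deg C.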
Numbers without * were called inactive; i = inactive; ? = inconclusive; · = no result shown. Unless noted, the call rests on the fitted dose curve; in most records, active means well fitted curve in the direction sought with a large enough effect; inconclusive means small, poorly fitted or top-dose-only effect, or another doubt; inactive means no such curve, though single readings can be large; an effect the other way counts as inactive or inconclusive.

SMILES	MCF10A rerep	IL-1B inflam inh	Vif-A3F inh	SW480 rerep	Vif-A3G inh	Giardia killer
C[N+]1(C)[C@@H]2CC(OC(=O)C(O)(c3cccs3)c3cccs3)C[C@H]1[C@@H]1O[C@@H]12 (some centres undefined)	4%	·	·	0%	·	·
Cc1ccc(C(C)C)c(OC(C)C(=O)NCC2(N(C)C)CCCCC2)c1 (centres undefined)	·	·	-3%	·	-3%	·
O=[N+]([O-])c1ccc(NC(c2ccccc2)c2ccc3cccnc3c2O)cc1 (centres undefined)	?	73	-1%	0.82µM*	0%	11
COc1ccc2c(c1OC)C(=O)N1N=C(c3ccc(Cl)cc3)CC21 (centres undefined)	0%	-82*	5%	-10%	1%	7
COc1ccc(CNC(=O)c2cc3cc(OC)ccc3oc2=O)cc1	16µM*	15	-6%	-8%	?	-1
Cc1cc(OCC(=O)Nc2sc3c(c2C#N)CC(C)(C)NC3(C)C)c(C(C)C)cc1Cl	18µM*	7	-13%	12%	1%	10
Cn1ccnc1/C(=N\NC(=O)c1ccc(O)cc1)c1cccc([N+](=O)[O-])c1	-1%	-13	-12%	-7%	-9%	-12
Nc1c(Cl)cc(Cl)cc1C(=O)OCC(=O)N1CCOCC1	-1%	-6	-6%	-10%	0%	11
CCOCCc1nn2c(=O)cc(COC(=O)c3ccc(NC(=O)c4ccc(F)cc4)cc3)nc2s1	·	·	-1%	·	-2%	·
COc1ccc(CC(=O)NCC2CCCN(Cc3cc(OC)cc(OC)c3)C2)cc1 (centres undefined)	11%	-50*	2%	2%	-1%	5
CCOc1cccc(/C=C/c2ccc3cccc(O)c3n2)c1O	?	-97*	20%	?	0%	-8
Cc1cc2c(cc1C)N[C@]1(C[C@H]3CCCC(=O)N4CC[C@@H](C1)[C@@H]34)C(=Nc1ccccc1C)N2	·	·	·	·	-3%	·
COC(=O)/C=C1\S/C(=N/NC(=O)c2ccccc2)NC1=O	-2%	-2	4%	-8%	2%	-18
Cc1ccc(NC(=O)Nc2nnc(SCC(=O)N3CCC(C)CC3)s2)cc1	·	·	-2%	·	10%	·
COc1ccc2c(C)c(CC(=O)NCCc3ccc(Cl)cc3)c(=O)oc2c1C	·	·	3%	·	-2%	·
Cc1csc2c(N3CCN(C(=O)Nc4ccc(Cl)c(Cl)c4)CC3)ncnc12	?	-78*	-30%	-10%	-1%	-17
COC(=O)c1cc(OC)c(OC)cc1NC(=O)c1ccc2c(c1)CCN2S(=O)(=O)c1ccccc1	·	·	-9%	·	2%	·
CC(C(=O)Nc1cccc([N+](=O)[O-])c1)N1CCN(C/C=C/c2ccccc2)CC1 (centres undefined)	-2%	-72*	-9%	8%	1%	-13
COc1cc2ncc(C(=O)c3ccccc3)c(N3CCN(Cc4ccccc4)CC3)c2cc1OC	?	-77*	-1%	16%	-13%	19
Cc1ccc(CSC(Nc2ccc(F)cc2)=C(C#N)C#N)cc1	13µM*	-57*	2%	?	-6%	13
O=c1[nH]cnc2scc(-c3ccc(-c4ccccc4)cc3)c12	14%	-68*	1%	-4%	1%	?
Oc1[nH]c2ccc(Br)cc2c1N=Nc1ccc(C(F)(F)F)cn1	?	-57*	-2%	3%	1%	8
CCN(CC)CCSc1nnc2c3cc(C)ccc3n(Cc3ccccc3)c2n1	?	-67*	-27%	29%	3%	6
COc1ccc(NS(=O)(=O)c2c(F)cc(F)c(Cl)c2F)cc1S(=O)(=O)N1CCCCC1	-2%	-53*	-14%	-2%	0%	-8
CC(N)c1csc(Nc2ccc(C(=O)NCCO)cc2)n1 (centres undefined)	·	12	·	·	-3%	·
SMILES	MCF10A rerep	IL-1B inflam inh	Vif-A3F inh	SW480 rerep	Vif-A3G inh	Giardia killer
NS(=O)(=O)c1ccc(CNC(=O)c2cc(-c3cccs3)nc3ccccc23)cc1	0%	7	2%	-2%	-1%	21
CC1CCN(CC(CS(=O)(=O)c2ccc([N+](=O)[O-])cc2)N2CCC(C)CC2)CC1 (centres undefined)	1.8µM*	-76*	1%	2.9µM*	0%	-22
COc1ccc(CNC(=O)CSc2nc(-c3ccc(OC)c(OC)c3)cc(C(F)(F)F)n2)cc1	·	·	6%	·	-1%	·
CC1CCN(S(=O)(=O)c2ccc3c(c2)N(CC(=O)NCCc2ccc(Cl)cc2)C(=O)CO3)CC1	·	·	-4%	·	-1%	·
CC(C)(C)C(=O)Cn1c(=O)n(-c2ccc(Cl)c(Cl)c2)c(=O)c2c3c(sc21)CCCC3	·	·	-2%	·	4%	·
Cn1cc(Br)c(C(=O)Nc2sc3c(c2C(N)=O)CCCC3)n1	5%	-82*	-2%	-12%	-3%	10
O=C(C1CCCN(S(=O)(=O)c2cccc3nsnc23)C1)N1CCN(c2cccc(Cl)c2)CC1 (centres undefined)	·	·	-9%	·	-6%	·
CN(C)CCNC(=O)c1cccc2nc3cccc(F)c3nc12	?	-116*	1%	22%	-14%	-3
COc1ccc(OC)c(CNC(=O)CN2N=C(c3ccc(Cl)cc3)CCC2=O)c1	·	·	2%	·	3%	·
CC1CCN(S(=O)(=O)c2ccc3nc(-c4ccccn4)cc(C(=O)NCCN(C)Cc4ccccc4)c3c2)CC1	0.73µM*	-10	4%	0%	-4%	-3
COc1ccc(OCC(=O)Nc2ccc(OC)c(S(=O)(=O)N3CCCCC3)c2)cc1	?	2	-15%	16µM*	-22%	-4
CCc1ccc(Nc2cc(C)nc3nc(Cc4ccc(Cl)cc4)nn23)cc1	·	·	-14%	·	-2%	·
O=S(=O)(Nc1ccc2oc(-c3ccccc3)nc2c1)c1ccccc1	21µM*	?	-9%	?	2%	-6
CCn1c(C(=O)NCc2ccccc2Br)cc2oc3ccccc3c21	·	·	8%	·	-4%	-11
CC1=C(C(=O)N(C(C)C)C(C)C)CC(CC(=O)NCCCCc2ccccc2)C(=O)N1Cc1ccccc1 (centres undefined)	·	0	-6%	·	4%	·
COc1ccccc1OCC(=O)N/N=C/c1cccc2cccnc12	13%	i	?	?	-23%	17
CCCNC(=O)CN(C1CCCCC1)S(C)(=O)=O	1%	6	8%	1%	-1%	2
CCCCn1c(NC(=O)CC)c(C#N)c2nc3ccccc3nc21	8%	15	-26%	-5%	1%	10
